Measurements published in the supplement of paper PMC10849652.
The full data set covers some 8,800 targets. This sample favours those with a hit. About 0.5% of all pairs of compound and target were hits.

compound: Cc1nc(Nc2ncc(C(=O)Nc3c(C)cccc3Cl)s2)cc(N2CCN(CCO)CC2)n1 [dasatinib]; test: log2 fold change, soluble protein after heating vs DMSO (PISA); higher = thermal stabilisation; K562 lysate, 10 uM; active = over 0.2 and 3.5 SD of the protein, either way, in both replicates (recomputed)
In short: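 K562 pellets were dounce-homogenised in PBS pH 7.4 containing 1 mM MgCl2, and the crude extract, at 1 mg/mL protein, was exposed to 10 μM compound for 30 min. Aliquots were heated for 3 min across 48°C-58°C, pooled, brought to 0.5% NP-40 at 4°C and spun at 21,000xg for 90 min, with the supernatant taken as soluble protein. TMTpro 16plex LC-MS/MS with equalised channel sums quantified that protein. Values are log-two fold changes in thermal stability relative to solvent controls, taken from duplicates.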

Sequence of UniProt O95674 (O95674 whole entry, looked up): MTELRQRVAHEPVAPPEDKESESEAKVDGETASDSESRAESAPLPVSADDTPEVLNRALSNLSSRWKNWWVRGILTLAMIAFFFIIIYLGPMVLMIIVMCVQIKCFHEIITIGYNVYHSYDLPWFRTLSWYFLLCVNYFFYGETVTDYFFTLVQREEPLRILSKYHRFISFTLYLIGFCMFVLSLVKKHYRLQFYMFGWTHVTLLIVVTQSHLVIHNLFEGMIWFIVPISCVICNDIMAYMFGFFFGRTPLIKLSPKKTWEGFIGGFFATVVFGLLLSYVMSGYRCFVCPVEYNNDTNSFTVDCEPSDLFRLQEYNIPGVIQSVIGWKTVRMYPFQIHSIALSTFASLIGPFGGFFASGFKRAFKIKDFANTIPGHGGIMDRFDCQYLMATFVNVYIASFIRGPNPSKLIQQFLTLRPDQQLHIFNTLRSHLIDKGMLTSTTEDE
Sequence of UniProt Q9ULG6 (Q9ULG6 whole entry, looked up): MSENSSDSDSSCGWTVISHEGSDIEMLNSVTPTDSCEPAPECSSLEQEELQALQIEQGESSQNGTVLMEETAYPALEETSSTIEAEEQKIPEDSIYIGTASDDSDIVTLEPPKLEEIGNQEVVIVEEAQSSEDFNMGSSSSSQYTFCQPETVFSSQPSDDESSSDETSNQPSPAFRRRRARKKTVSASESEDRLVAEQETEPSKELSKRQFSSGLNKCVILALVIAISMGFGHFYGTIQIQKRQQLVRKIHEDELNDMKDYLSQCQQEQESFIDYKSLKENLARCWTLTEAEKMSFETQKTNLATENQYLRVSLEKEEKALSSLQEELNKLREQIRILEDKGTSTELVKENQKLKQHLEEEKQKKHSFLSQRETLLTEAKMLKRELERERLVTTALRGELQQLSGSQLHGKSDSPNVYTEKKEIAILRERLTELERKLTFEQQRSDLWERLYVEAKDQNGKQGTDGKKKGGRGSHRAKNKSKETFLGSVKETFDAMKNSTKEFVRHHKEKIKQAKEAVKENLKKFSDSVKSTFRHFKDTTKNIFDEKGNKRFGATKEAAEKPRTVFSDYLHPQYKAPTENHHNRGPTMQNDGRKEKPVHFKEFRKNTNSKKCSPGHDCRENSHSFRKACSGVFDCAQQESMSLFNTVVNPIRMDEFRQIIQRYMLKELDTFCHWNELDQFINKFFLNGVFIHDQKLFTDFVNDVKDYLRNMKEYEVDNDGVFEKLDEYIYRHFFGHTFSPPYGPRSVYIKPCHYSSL
Sequence of UniProt Q8N960 (Q8N960 whole entry, looked up): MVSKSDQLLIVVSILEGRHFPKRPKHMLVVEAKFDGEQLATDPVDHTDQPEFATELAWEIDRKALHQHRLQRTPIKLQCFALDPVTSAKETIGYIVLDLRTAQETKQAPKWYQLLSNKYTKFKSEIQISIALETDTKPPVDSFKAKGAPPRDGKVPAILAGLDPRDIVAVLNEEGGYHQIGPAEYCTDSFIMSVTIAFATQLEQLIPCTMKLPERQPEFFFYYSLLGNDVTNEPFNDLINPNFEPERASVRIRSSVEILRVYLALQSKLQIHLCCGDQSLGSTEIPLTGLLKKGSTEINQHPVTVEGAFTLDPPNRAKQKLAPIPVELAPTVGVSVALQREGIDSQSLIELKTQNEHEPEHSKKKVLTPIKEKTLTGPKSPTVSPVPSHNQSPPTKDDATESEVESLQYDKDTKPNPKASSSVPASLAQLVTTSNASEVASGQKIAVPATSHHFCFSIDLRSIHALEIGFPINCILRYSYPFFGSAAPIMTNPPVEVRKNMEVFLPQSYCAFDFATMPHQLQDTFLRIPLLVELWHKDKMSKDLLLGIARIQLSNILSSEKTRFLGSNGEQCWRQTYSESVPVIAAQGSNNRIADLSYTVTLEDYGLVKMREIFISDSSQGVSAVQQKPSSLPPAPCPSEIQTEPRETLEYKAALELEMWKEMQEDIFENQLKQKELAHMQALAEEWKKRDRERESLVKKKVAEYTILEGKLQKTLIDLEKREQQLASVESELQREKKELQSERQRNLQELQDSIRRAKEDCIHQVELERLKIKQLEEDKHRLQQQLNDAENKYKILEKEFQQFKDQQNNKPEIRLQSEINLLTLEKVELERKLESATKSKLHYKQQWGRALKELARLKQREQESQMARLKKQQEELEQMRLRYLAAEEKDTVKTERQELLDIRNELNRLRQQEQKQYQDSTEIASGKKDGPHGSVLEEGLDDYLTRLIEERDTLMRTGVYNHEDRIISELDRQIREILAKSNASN
Sequence of UniProt Q15059 (Q15059 whole entry, looked up): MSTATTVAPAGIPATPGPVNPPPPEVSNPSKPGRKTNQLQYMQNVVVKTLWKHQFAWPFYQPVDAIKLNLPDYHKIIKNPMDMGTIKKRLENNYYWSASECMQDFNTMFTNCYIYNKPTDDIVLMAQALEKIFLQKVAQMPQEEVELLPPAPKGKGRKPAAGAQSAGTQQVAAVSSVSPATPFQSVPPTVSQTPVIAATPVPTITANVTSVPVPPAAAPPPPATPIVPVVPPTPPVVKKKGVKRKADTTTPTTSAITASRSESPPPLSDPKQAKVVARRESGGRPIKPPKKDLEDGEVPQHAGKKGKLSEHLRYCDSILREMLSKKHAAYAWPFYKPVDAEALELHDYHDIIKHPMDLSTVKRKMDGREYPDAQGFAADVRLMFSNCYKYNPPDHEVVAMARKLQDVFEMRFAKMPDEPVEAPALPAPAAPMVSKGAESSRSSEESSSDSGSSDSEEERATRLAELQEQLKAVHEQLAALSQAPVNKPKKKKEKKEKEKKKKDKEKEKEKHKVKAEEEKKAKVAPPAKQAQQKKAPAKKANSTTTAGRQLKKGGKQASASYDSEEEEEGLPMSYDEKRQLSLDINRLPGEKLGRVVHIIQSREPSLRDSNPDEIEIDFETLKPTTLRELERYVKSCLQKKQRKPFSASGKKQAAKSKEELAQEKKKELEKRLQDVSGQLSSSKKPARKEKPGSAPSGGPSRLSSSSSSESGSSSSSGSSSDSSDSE
Sequence of UniProt P08962 (P08962 whole entry, looked up): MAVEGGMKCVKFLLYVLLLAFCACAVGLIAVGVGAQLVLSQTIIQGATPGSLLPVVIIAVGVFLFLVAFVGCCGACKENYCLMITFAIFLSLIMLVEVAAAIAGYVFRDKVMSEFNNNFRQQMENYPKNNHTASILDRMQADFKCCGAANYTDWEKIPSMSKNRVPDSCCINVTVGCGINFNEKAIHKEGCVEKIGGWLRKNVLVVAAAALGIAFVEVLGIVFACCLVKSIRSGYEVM
Sequence of UniProt P24863 (P24863 whole entry, looked up): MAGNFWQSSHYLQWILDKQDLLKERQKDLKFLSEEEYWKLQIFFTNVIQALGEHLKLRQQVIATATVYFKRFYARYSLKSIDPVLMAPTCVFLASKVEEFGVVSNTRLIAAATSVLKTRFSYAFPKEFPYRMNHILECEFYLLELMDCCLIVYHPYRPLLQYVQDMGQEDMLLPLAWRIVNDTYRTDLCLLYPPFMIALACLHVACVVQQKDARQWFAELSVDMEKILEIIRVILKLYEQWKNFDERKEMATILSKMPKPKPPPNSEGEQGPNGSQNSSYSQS
Sequence of UniProt P40227 (P40227 whole entry, looked up): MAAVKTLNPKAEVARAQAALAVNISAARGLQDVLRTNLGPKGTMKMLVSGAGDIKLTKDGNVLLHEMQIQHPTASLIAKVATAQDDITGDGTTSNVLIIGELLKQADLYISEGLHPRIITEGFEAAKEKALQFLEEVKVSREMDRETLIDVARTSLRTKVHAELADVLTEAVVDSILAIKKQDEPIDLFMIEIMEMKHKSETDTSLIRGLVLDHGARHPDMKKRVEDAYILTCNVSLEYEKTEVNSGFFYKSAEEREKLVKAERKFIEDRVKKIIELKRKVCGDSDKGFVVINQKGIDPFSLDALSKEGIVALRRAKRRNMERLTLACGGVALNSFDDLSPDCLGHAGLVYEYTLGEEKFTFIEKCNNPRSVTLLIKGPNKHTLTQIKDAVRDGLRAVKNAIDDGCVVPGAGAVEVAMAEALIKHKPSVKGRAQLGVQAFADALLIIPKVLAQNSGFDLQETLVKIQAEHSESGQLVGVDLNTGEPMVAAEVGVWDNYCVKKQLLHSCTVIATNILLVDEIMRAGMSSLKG
Sequence of UniProt Q8TAP6 (Q8TAP6 whole entry, looked up): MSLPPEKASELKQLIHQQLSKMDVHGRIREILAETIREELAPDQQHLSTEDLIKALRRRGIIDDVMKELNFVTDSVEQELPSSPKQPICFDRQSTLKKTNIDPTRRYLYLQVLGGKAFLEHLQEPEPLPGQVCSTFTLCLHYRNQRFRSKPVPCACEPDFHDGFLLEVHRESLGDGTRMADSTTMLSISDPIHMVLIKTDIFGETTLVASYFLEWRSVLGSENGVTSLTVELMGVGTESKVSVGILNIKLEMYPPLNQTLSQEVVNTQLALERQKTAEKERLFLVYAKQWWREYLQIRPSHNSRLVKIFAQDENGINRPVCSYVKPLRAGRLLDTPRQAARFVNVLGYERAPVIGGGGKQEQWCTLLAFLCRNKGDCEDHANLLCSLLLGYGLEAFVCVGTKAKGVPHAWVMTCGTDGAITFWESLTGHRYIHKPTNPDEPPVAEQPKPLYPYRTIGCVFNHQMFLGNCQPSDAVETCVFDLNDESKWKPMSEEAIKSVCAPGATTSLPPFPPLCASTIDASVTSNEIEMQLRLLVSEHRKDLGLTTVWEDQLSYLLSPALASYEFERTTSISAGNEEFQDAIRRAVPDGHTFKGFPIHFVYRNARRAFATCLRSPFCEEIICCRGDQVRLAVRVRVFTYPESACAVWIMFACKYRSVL
Sequence of UniProt Q8NBU5 (Q8NBU5 whole entry, looked up): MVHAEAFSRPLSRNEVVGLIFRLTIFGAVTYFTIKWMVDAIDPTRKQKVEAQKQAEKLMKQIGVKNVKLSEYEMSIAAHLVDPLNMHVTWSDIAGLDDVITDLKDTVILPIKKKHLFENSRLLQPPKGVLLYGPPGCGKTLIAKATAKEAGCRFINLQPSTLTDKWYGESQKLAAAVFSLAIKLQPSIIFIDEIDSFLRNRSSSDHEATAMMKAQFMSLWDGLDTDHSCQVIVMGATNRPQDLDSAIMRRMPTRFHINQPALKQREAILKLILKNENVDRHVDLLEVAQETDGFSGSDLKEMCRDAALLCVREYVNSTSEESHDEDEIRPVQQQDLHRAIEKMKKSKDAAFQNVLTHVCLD

log2 fold change, inactive:
BLOC1S6 (UniProt Q9UL45) 0.093
BAG4 (UniProt O95429) 0.027
CCNC (UniProt P24863) 0.04
CALM2 (UniProt P0DP24) -0.013
CEP76 (UniProt Q8TAP6) -0.002
CDS2 (UniProt O95674) 0.073
CCAR2 (UniProt Q8N163) -0.069
CDKN2AIP (UniProt Q9NXV6) -0.004
BRD3 (UniProt Q15059) -0.011
CEP120 (UniProt Q8N960) 0
C18orf25 (UniProt Q96B23) -0.022
CDAN1 (UniProt Q8IWY9) -0.055
ATAD1 (UniProt Q8NBU5) 0.001
CCT6A (UniProt P40227) -0.001
C5orf51 (UniProt A6NDU8) -0.029
CHCHD4 isoform 2 (UniProt Q8N4Q1) -0.035
CCPG1 isoform 5 (UniProt Q9ULG6) 0.013
CD63 (UniProt P08962) -0.034
CES2 isoform 4 (UniProt O00748) 0.065
CFDP1 (UniProt Q9UEE9) 0.029
AURKAIP1 (UniProt Q9NWT8) 0
CCDC186 (UniProt Q7Z3E2) -0.014
ATP13A1 (UniProt Q9HD20) 0.102
